# Assay results taken from PubChem BioAssay (NCATS).
# Results filed as inconclusive are left out. Values without a mark were called inactive. Active and inactive are the calls of the source. Calls follow the shape of the dose curve; as a rule, active = well fitted inhibition curve with a large enough effect; inconclusive = small, poorly fitted or top-dose-only effect; inactive = flat fitted curve, though single readings scatter.
# Experiment: Primary qHTS for inhibitors of nuclear receptor binding SET domain protein 2 (NSD2) in an isogenic RCH-ACV NSD2 p.E1099K mutant (9B) (AID 1645876); also: nearly all actives have a fitted effect of over 70% in size
# Details: RCH-ACV (leukaemia line) NSD2 E1099K (9B) viability, CellTiter-Glo, 72 h; series mostly up to 44.9 µM; activity change, negative = viability loss: at the top concentration
# % is scaled to controls: 0 for no effect and ±100 for the full control effect.
Compound,"activity change, negative = viability loss",outcome
C[C@@H]1CCN(C(=O)CC#N)C[C@@H]1N(C)c1ncnc2[nH]ccc12,7.32%,–
C=C1CC/C=C(/CO)C(=O)C[C@@H]2[C@@H]1CC2(C)C,-8.47%,–
CC12CC34C=CC(=O)C(C)(CCC(=O)O)C3C(CC1C4)O2 (stereo not drawn),-2.7%,–
C[C@@H]1C[C@H](O)/C=C/[C@H](O)[C@@H](O)CC(=O)O1,2.07%,–
C[C@@H]1O[C@@H](OC[C@H]2O[C@@H](OCC3CCC4CC3C4(C)C)[C@H](O)[C@@H](O)[C@@H]2O)[C@H](O)[C@H](O)[C@H]1O (stereo partly drawn),-3.14% [at 17.3 µM],–
CC1=C(CC(=O)O)c2cc(F)ccc2C1=Cc1ccc(S(C)(=O)=O)cc1,–,inactive
COc1c(OC2OC(CO)C(O)C(O)C2O)ccc(O)c1C(=O)OCc1ccccc1O[C@@H]1O[C@H](CO)[C@@H](O)[C@H](O)[C@H]1O (stereo partly drawn),-7.59% [at 17.3 µM],–
COC1=CC(=O)O[C@@H](CCc2ccccc2)[C@@H]1O,-2.9%,–
C=C1[C@H]2CC[C@]3(O)[C@@](CC[C@@H]4[C@](C)(C(=O)O)CCC[C@]43C)(C2)[C@H]1OC(=O)/C(C)=C\C,-9.95% [at 17.3 µM],–
O=c1c2ccccc2nc2n1CCC2O (stereo not drawn),-4.8% [at 91.9 µM],–
C=CC(C)(O)CO[C@@H]1O[C@H](CO)[C@@H](O)[C@H](O)[C@H]1O (stereo partly drawn),0.748%,–
C=C1[C@H]2[C@H](O[C@@H]3O[C@H](COC(=O)/C=C/c4cc(OC)c(O)c(OC)c4)[C@@H](O)[C@H](O)[C@H]3O)OC=C(C(=O)O)[C@H]2C[C@@H]1O,-0.778% [at 17.3 µM],–
CC(=O)O[C@@H]1C[C@]2(C)[C@@]3(CCC4[C@@]5(C)CC[C@H](O[C@@H]6O[C@H](C(=O)O)[C@@H](O)[C@H](O[C@@H]7O[C@H](CO)[C@H](O)[C@H](O)[C@H]7O[C@@H]7O[C@@H](C)[C@H](O)[C@@H](O)[C@H]7O[C@@H]7OC[C@](O)(CO)[C@H]7O)[C@H]6O[C@@H]6O[C@H](CO)[C@H](O)[C@H](O)[C@H]6O)C(C)(C)C5CC[C@]42C)O[C@@H](O)[C@]12C3CC(C)(C)[C@@H](OC(=O)/C=C/c1ccc(O)c(O)c1)[C@@H]2OC(=O)/C=C/c1ccccc1 (stereo partly drawn),-5.24% [at 9.23 µM],–
